This passage reports inhibition results from ChEMBL document CHEMBL3433997, “St. Jude Leishmania screening dataset” (2016).

Holding throughout (assay type): functional
The target in assay [1] is Solute carrier family 2, facilitated glucose transporter member 1 (Homo sapiens) (UniProt P11166). Kind of assay: ST_JUDE_LEISH: Cytotoxicity at 2uM final concentration against transgenic Leishmania Mexicana promastigotes LmGLUT1 that are glucose transport deficient and complemented with the human glucose transporter GLUT1. Activity is measured by DNA content using SYBR green in vitro.

Assay [2] has as its target Hexose transporter 1 (Plasmodium falciparum) (UniProt O97467). Kind of assay: ST_JUDE_LEISH: Cytotoxicity at 2uM final concentration against transgenic Leishmania Mexicana promastigotes LmPfHT that are glucose transport deficient and complemented with the Plasmodium falciparum hexose transporter. Activity is measured by DNA content using SYBR green in vitro.
Assay [3] deals with Glucose transporter (Leishmania mexicana) (UniProt O61059). Kind of assay: ST_JUDE_LEISH: Cytotoxicity at 2uM final concentration against transgenic Leishmania Mexicana promastigotes LmGT2 that are glucose transport deficient and complemented with the L. Mexicana glucose transporter 2. Activity is measured by DNA content using SYBR green in vitro.

Sequence of Solute carrier family 2, facilitated glucose transporter member 1 (Homo sapiens) (P11166 whole entry): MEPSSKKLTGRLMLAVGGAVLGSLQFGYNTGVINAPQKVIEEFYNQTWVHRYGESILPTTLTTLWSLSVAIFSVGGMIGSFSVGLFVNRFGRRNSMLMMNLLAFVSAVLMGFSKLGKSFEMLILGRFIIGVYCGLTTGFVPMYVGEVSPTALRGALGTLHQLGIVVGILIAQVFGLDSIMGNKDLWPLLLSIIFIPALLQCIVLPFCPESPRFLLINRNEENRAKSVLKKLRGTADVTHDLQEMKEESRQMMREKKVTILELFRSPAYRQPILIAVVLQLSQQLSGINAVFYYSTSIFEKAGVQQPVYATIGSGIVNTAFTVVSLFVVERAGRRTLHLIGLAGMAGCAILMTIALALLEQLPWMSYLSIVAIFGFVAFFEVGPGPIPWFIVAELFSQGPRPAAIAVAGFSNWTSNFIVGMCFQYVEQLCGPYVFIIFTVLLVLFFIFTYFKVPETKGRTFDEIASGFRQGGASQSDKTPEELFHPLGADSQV

A word on the inhibition: it is the change of the read-out against control, counted positive when it falls. On to `CCc1cc(Br)c(CNCCCNc2cc(=O)c3ccccc3[nH]2)s1`, for which the inhibition in assay [1] is 0.41%; in assay [2], -0.52%; in assay [3], -2.7%.
As to `CC1(C)NC(N)=NC(=N)N1OCCc1cccc2ccccc12`, the inhibition in assay [1] came to 2.21%; in assay [2], 10.7%; in assay [3], 4.71%.
Taken in the same sequence, the figures for `Cn1nc(C(=O)N2CCC(c3[nH]ncc3Cc3ccccc3)CC2)c2ccccc2c1=O` were 0.16%, 2.06% and 2.12%.
For the molecule `Cc1ccc(O)cc1Nc1ccnc2ccc(-c3cccc(CN(C)C)c3)cc12`, the inhibition in assay [1] is 0.24%; in assay [2], -2.77%; in assay [3] it was 0.73%.
The corresponding values for `NC(=O)c1cccc(Nc2nccc(Nc3ccc(Oc4c(Cl)cccc4Cl)c(Cl)c3)n2)c1` are 9.27%, 9.62% and 2.92%.
Consider `CC(NC(=O)c1ccc(O)c(-c2ccc(Cl)c(Cl)c2)c1)C(=O)NC1CCCCC1` (centres undefined), for which the inhibition is 5.53% in assay [1], 4.55% in assay [2] and 5.71% in assay [3].
In the case of `O=C(NCCCCCN1CCC(c2c[nH]c3ccccc23)CC1)Nc1cccc(C(F)(F)F)c1`, the inhibition in assay [1] is -1.78%; in assay [2], -2.05%; in assay [3], -2.66%.
The corresponding values for `Cc1ccc(NC(C)C(=O)Nc2ccccc2)cc1S(=O)(=O)N1CCCCCC1` (centres undefined) are 10.6%, 9.81% and 9.12%.
With `CC(=O)Nc1nc(C)c(-c2csc(Nc3ccc(Cl)cc3)n2)s1`, the inhibition in assay [1] was -0.76%; in assay [2] it was -1.35%; in assay [3], -2.23%.
The corresponding values for `Nc1nc(N)c2c(ccc3c2ccn3CCCF)n1` are 1.79%, 5.24% and 0.69%.
The corresponding values for `COc1ccc2nccc([C@@H](O)CN3CCC(NCc4nc5c(cc4Cl)OCC(=O)N5)C(F)C3)c2c1` (some centres undefined) are 1.37%, 0.56% and 0.2%.
Taken in the same sequence, the figures for `O=C(Nc1ccc(OC2CCN(Cc3ccccc3)CC2)c(Cl)c1)c1cccs1` were 2.31%, 4.54% and 4.68%.
Turning to `Cc1cnccc1/C=C/c1cccc(OCCCN2CCc3ccc(S(C)(=O)=O)cc3CC2)c1`, the inhibition was 2.21% in assay [1], 2.58% in assay [2] and 2.19% in assay [3].
As to `O=C(/C=C/c1c(Cl)cccc1Cl)NC1CCC(CN2CCC(Cc3cc4ccccc4[nH]3)CC2)CC1` (centres undefined), the inhibition in assay [1] turned out to be 4.15%; in assay [2] it was 10.2%; in assay [3], 2.31%.
Taken in the same sequence, the figures for `Cc1cccc(Oc2cccc3[nH]nc(N)c23)c1` were 3.75%, 3.96% and 3.98%.
In the case of `Cc1cccc(-c2nc(Nc3ccncc3)c3cc(N(C)C)ccc3n2)n1`, the results for the inhibition in assay [1], in assay [2] and in assay [3] were 0.37%, -1.05% and -3.66%, respectively.
The corresponding values for `CCn1c(C)c(C)c2cc(C(=O)Nc3ccon3)ccc21` are 1.66%, 1.02% and 0.74%.
The corresponding values for `COc1ccc(O)c(Cc2cnc3nc(N)nc(N)c3c2C)c1` are 12.3%, 11.2% and 11.4%.
Taken in the same sequence, the figures for `Nc1nc(N)c2c(ccc3c2ccn3Cc2cccc(F)c2)n1` were 102%, 104% and 99.8%.
Regarding `COc1ccc(CCNCCCCCCNCCc2cccc([N+](=O)[O-])c2)cc1OC`, the inhibition in assay [1] turned out to be 0.45%; in assay [2], 1.78%; in assay [3], 3.28%.
The corresponding values for `COc1ccc(Cl)cc1NC(=O)Nc1ccnc2ccccc12` are 14.6%, 13.4% and 6.32%.
Taken in the same sequence, the figures for `COc1ccc2c(Nc3ccc(N4CCN(C)CC4)cc3)cc(C)nc2c1` were 9.36%, 6.21% and 4.55%.
Taken in the same sequence, the figures for `Cc1cc(=NN=Cc2ccccc2Cl)c2cccc(C)c2[nH]1` were 3.87%, 2.32% and -1.14%.
For the molecule `COc1cccc(OC)c1CN1CCC(N(C)CCCCCCCCN2CCC(OC(=O)Nc3ccccc3-c3ccccc3)CC2)CC1`, the inhibition in assay [1] was determined as 105%; in assay [2], 108%; in assay [3], 74.3%.
The corresponding values for `Cc1nc(-c2cccc(Nc3nccc(NCC(O)c4ccccc4C)n3)c2)cs1` (centres undefined) are 2.79%, 3.57% and 3.17%.
The corresponding values for `Oc1ccc(CN2CCC(NCc3cccc(C(F)(F)F)c3)CC2)cc1` are 11.3%, 13.7% and 13.7%.
The corresponding values for `COc1ccc2nccc([C@@H](O)CN3CCC(NC(=O)CCC(=O)c4cc(C(C)(C)C)ccc4OC)CC3)c2c1` are 5.04%, 4.7% and 1.95%.
`CC(C)C[C@H](NC(=O)c1cc2ccccc2s1)C(=O)N[C@H]1CCN(Cc2ccc(OC[C@@H]3CCCN3C)c3ccccc23)C1`: the inhibition in assay [1] was 3.88%; in assay [2], 5.05%; in assay [3] it was 2.71%.
Taken in the same sequence, the figures for `COc1ccc(CN(C)CCCc2ccc(NC(=O)c3cc4ccccc4[nH]3)cc2)cc1OC` were 3.27%, 1.65% and 0.23%.
On to `Clc1cc(Nc2ccnc3ccc(Br)cc23)ccc1Oc1ccc2ccccc2c1Cl`, for which the inhibition in assay [1] was determined as 2.41%; in assay [2], 5.44%; in assay [3], 1.22%.
Taken in the same sequence, the figures for `Nc1ncc(-c2ccc(Cl)c(Cl)c2)c(N)n1` were 0.86%, 1.64% and 0.31%.
For `Cc1ccc(-c2cc(C(=O)Nc3ccc(S(=O)(=O)N4CCCCC4C)cc3)n[nH]2)c(O)c1` (centres undefined), the inhibition in assay [1] is -0.81%; in assay [2], -0.31%; in assay [3], -0.79%.
As to `COc1ccc2nccc([C@@H](O)CN3CCC(NC(=O)/C(=C/c4ccccc4)c4ccc(-c5ccccc5)cc4)CC3)c2c1`, the values for the inhibition in assay [1], in assay [2] and in assay [3] were 1.6%, 0.83% and 0.6%, respectively.
The corresponding values for `COc1ccc(NC(=O)c2cn(-c3ccc(C(C)(C)C)cc3)nc2C)cc1N1CCN(C)CC1` are 1.31%, 0.2% and 1.64%.
The corresponding values for `COc1ccccc1NC(=O)Nc1ccc(-c2ccc(-c3nc4cc(C(F)(F)F)ccc4[nH]3)cc2)cc1` are 9.03%, 4.25% and 2.26%.
Turning to `COc1cccc(CNCC(C)(C)c2nc(-c3ccc(Cl)c(O)c3)c(-c3ccncc3)[nH]2)c1`, the inhibition in assay [1] is -1.42%; in assay [2], -3.17%; in assay [3] it was 2.87%.
On to `CC1(C)CCC(C)(C)c2c1ccc(C1CCN(CCCCNC(=O)c3ccc(-c4ccc(Cl)cc4)cc3)CC1)c2O`, for which the inhibition stood at 2.14% in assay [1], 1.66% in assay [2] and 0.11% in assay [3].
As for `Fc1ccc2[nH]ccc(=NN=Cc3ccccc3Cl)c2c1`, the figures for the inhibition in assay [1], in assay [2] and in assay [3] were -0.64%, 0.73% and 1.87%, respectively.
Taken in the same sequence, the figures for `CCc1ccc(Cc2cnc3nc(N)nc(N)c3c2C)cc1CC` were -1.77%, 0.71% and 0.12%.
Take `CCCCCc1cc(O)c2c(c1)OC(C)(C)C=C2C1=CCN(Cc2ccsc2)CC1`: the inhibition in assay [1] came out at 2.33%; in assay [2] it was 2.79%; in assay [3], 2.52%.
With `CC(C)CCN1CCCN(Cc2ccc(C(=O)Nc3ccc(C(C)(C)C)cc3)cc2)CC1`, the inhibition in assay [1] came out at 2.66%; in assay [2] it was 1.37%; in assay [3] it was 1.41%.
Taken in the same sequence, the figures for `CN1CCC(NCc2cccc(-c3ccc(S(=O)(=O)NCCN4CCCC4)c(F)c3)c2)CC1` were -1.49%, -0.62% and -0.34%.
The corresponding values for `COc1ccc(Cl)cc1N1CCN(CCCNC(=O)c2ccc(-c3nc4cc(Cl)c(F)cc4[nH]3)cc2)CC1` are 2.81%, 2.7% and 3.92%.
